High-throughput results as filed in PubChem.
Tb PFK inh-1: inhibitors of T. brucei phosphofructokinase | O15648 | T. brucei PFK, ADP-Glo luminescence | Potency, µM (titrated, usually from 57.5 µM), most hits filed as inhibitors | 330,000 compounds, 0.17% hits | AID 485367; note: nearly all actives have a fitted effect of over 60% in size
Target sequence (O15648 whole entry, looked up): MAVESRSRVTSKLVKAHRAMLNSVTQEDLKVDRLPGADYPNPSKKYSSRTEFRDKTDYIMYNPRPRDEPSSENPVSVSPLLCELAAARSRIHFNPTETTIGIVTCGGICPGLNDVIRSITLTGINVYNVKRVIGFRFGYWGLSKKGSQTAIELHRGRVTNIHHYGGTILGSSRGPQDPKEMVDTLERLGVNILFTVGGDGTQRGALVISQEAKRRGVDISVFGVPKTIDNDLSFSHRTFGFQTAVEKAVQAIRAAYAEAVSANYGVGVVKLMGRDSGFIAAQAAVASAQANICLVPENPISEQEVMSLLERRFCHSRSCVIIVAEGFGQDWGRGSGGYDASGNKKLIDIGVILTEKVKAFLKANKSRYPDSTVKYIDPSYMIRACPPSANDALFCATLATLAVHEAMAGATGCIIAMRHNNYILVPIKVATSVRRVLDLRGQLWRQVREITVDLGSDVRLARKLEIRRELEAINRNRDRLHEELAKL
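In TEA buffer at pH 8.0 with 5 mM MgCl2, enzyme (1.25 nM) converted F6P (0.5 mM) and ATP (0.1 mM) for 45 min at room temperature. ADP product was read by luciferase luminescence.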
TDP1 block: TDP1 (human) enzyme inhibition | recombinant TDP1, AlphaScreen DNA substrate cleavage | Q9NUW8 | 350,000 compounds, 0.28% hits | Potency, µM (doses to about 130 µM), actives largely listed as inhibitors; note: nearly all actives have a fitted effect of over 40% in size
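Tdp1 1 nM final; 15 min RT w/ cpd; substrate 15 nM, 5 min; beads 10 ug/ml, 10 min; AlphaScreen read. Neg ctrl: no enzyme.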
PI4K2A block: PI4K2A (human) kinase inhibition; AID 1346378; Q9BTU6; purified PI4K2A, ADP-Glo luminescence, 1 h; stronger effect = lower value; activity change, negative = inhibition, % at 76.9 µM; 420,000 compounds, 0.13% hits; in the data active = activity change below about -50%; inconclusive = mostly about -30% to -49%
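PI4K2A activity was measured by ADP-Glo luminescence: enzyme (4 ug/mL stock) and phosphatidylinositol (1.2 mM stock) in Tris pH 7.5/MgCl2/EGTA/Triton X-100 buffer were reacted with ATP (300 microM stock) for one hour at ambient temperature.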
FEN1 inh-1: human FEN1 inhibition | P39748 | Recombinant FEN1 flap cleavage, fluorescence, 15 min | Potency, µM (top dose mostly 114 µM), actives largely listed as inhibitors | 390,000 compounds, 0.35% hits | AID 588795; note: nearly all actives have a fitted effect of over 65% in size
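Read-out was taken twice, immediately and after 15 min, following addition of 50 nM substrate to 10 nM FEN1 that had sat with test compound for 15 min at room temperature. Curves came from a four-parameter Hill model.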
PGK inhibitor: T. brucei PGK inhibition; PGK/GAPDH coupled, Kinase-Glo luminescence, 60 min; Potency, µM (series often up to 57.5 µM), usual class: inhibitors; 380,000 compounds, 0.043% hits; AID 602233; note: nearly all actives have a fitted effect of over 60% in size
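Luminescent ATP detection (Kinase-Glo Plus) follows a 60-minute room-temperature incubation, with wells lacking PGK as controls. Buffer: 100 mM TEA (pH 7.6), 5 mM MgCl2, 0.01% Tween-20. Coupling enzyme GAPDH (100 nM final) supplies unstable 1,3-BPG in-well.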
APEX1 inh: blocks human APE1 abasic DNA cleavage. P27695. recombinant APE1, TAMRA/BHQ-2 abasic DNA cleavage fluorescence. Potency, µM (doses to about 65.8 µM), hits mostly inhibitors. 350,000 compounds, 0.35% hits; note: nearly all actives have a fitted effect of over 55% in size
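Activity was derived from the fluorescence gain between first and third kinetic reads (60 s intervals, ex 525/em 598 nm) after 50 nM THF-abasic TAMRA/BHQ-2 duplex was added to 0.75 nM APE1 preincubated 15 min with compound.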
Tb PFK KinaseGlo: Tb phosphofructokinase inhibition, orthogonal luminescence. shares compounds with Tb PFK inh-1. Tb PFK enzyme, ATP depletion, Kinase-Glo Plus luminescence. Potency, µM (highest dose often 57.5 µM). 1,100 compounds, 47% hits; calls by dose curve; note: nearly all actives have a fitted effect of over 60% in size
Tb PFK inh-2: validation of T. brucei phosphofructokinase inhibitors; shares compounds with Tb PFK inh-1; purified T. brucei PFK, ADP-Glo luminescence, 45 min; Potency, µM (top dose mostly 57.5 µM), actives largely listed as inhibitors; 1,100 compounds, 41% hits; note: nearly all actives have a fitted effect of over 60% in size
FEN1 inh-2: confirmation of human FEN1 inhibitors; 880 compounds, 79% hits; Potency, µM, usual class: inhibitors; FEN1 flap cleavage, TAMRA/BHQ2 fluorogenic DNA substrate; AID 720498; shares compounds with FEN1 inh-1; note: nearly all actives have a fitted effect of over 60% in size
Numbers stand for hits; – = inactive; ? = inconclusive; · = not tested or not shown; [ ] = another dose, or the depositor's remark. Rows were chosen to be rich in hits. Some 0.8% of all compounds tested hit in one or more screens of this group. Unless noted, calls come from the whole dose curve; as a rule, active = well fitted curve in the direction sought with a large enough effect; inconclusive = small, poorly fitted or top-dose-only effect, or another doubt; inactive = no such curve, though single readings can be large; an effect the other way counts as inactive or inconclusive.

SMILES	Tb PFK inh-1	TDP1 block	PI4K2A block	FEN1 inh-1	PGK inhibitor	APEX1 inh	Tb PFK KinaseGlo	Tb PFK inh-2	FEN1 inh-2
Cc1ccc2c(C)c3ccc4ccccc4c3c[n+]2c1	·	·	–	8.9µM	–	·	·	·	6.7
CC(O)CN1CCN(CC(=O)[O-])CCN(CC(=O)[O-])CCN(CC(=O)[O-])CC1.[Gd+3] (configuration not stated)	·	·	–	·	·	·	·	·	·
O=C(/C=C/c1ccc(OCCCF)cc1)NCc1cccc(Cl)c1	?	–	–	–	–	–	?	?	·
O=C1NC(=O)N(c2ccccc2)C(=O)/C1=C/c1ccc2c(c1)Cc1ccccc1-2	–	–	·	·	·	–	·	·	·
CCC12CCN(CCc3ccc(F)cc3)CC1Oc1c(O)cccc12 (configuration not stated)	·	·	·	·	·	–	·	·	·
O=C1NC(=S)S/C1=C/c1ccc(N2CCOCC2)o1	27µM	–	–	45µM	–	–	–	–	38
C=Cc1cc(OC)c2c(c1)c(=O)oc1c2cc(OC)c2c(O)ccc(C3OC(C)C(O)C(C)(O)C3O)c21 (configuration not stated)	·	·	–	1.3µM	–	·	·	·	1.7
Oc1ccc(C2=Nn3c(nnc3-c3ccco3)SC2)cc1O	7.6µM	–	–	50µM	?	–	?	?	43
CC[C@@H]1CN2CCc3cc(OC)c(OC)cc3[C@H]2C[C@@H]1C[C@H]1NCCc2cc(OC)c(OC)cc21	·	–[21 µM]	·	·	·	–	·	·	·
O=C(O)CC(C(=O)O)N1C(=O)/C(=C/C=C/c2ccco2)SC1=S (configuration not stated)	8.5µM	·	?	?	4.5µM	1µM	2.1µM	6µM	11
CCN1/C(=C/C=C/C2=[N+](CC)c3ccccc3C2(C)C)C(C)(C)c2ccccc21	·	·	?	·	?	·	·	·	67
O=C(CSc1nc(-c2ccc(F)cc2)nc2c1Cc1ccccc1O2)Nc1cccc(C(=O)O)c1	?	4µM	–	?	?	3µM	?	?	27
CCCCn1c(=O)c(C(=O)Nc2nnc(C(C)C)s2)c(O)c2ccccc21	–	–	·	·	·	–	·	·	·
CNc1ccc2oc(C[C@@H]3OC4(CC[C@@H]3C)O[C@H]([C@@H](C)C(=O)c3ccc[nH]3)[C@H](C)C[C@H]4C)nc2c1C(=O)O (some centres not stated)	·	–	·	·	·	?	·	·	·
O=C(O)COc1ccc(/C=N/NC(=O)c2ccc(-c3csc(Nc4ccc(Cl)cc4)n3)cc2)cc1	?	·	–	?	?	3.5µM	1.7µM	2.4µM	30
CN1C(=O)C(=Cc2ccc(Sc3ccccc3)o2)C(=O)N(C)C1=S	·	·	–	–	–	·	·	·	85
CCCCC/C=C\C/C=C\C/C=C\C/C=C\CCCC(=O)OCCN	·	–	·	·	·	–	·	·	·
Cc1cc(/C=C2\C(=O)NC(=O)N(Cc3ccccc3)C2=O)c(C)n1-c1ccc(Cl)c(C(=O)O)c1	–	·	–	79µM	13µM	?	·	·	?
O=C(O)C(Cc1ccccc1)N1C(=O)/C(=C/C=C/c2ccco2)SC1=S (configuration not stated)	?	·	–	11µM	13µM	1.6µM	21µM	?	27
Cc1cc(CSc2ccccc2)ccc1NC(=O)COc1ccccc1	?	–	–	–	–	–	?	?	·
Cc1ccc2ccccc2c1	·	–	·	·	·	–	·	·	·
C[n+]1c2ccccc2nc2ccc(NCCO)cc21	?	·	?	40µM	?	27µM	·	·	43
Nc1ccc2nc(-c3cccc(-c4nc5ccc(N)cc5[nH]4)c3)[nH]c2c1	?	·	–	?	–	–	–	–	38
Cc1ccc(N2C(=O)NC(=O)/C(=C\c3ccoc3)C2=O)cc1	–	–	–	–	–	?	·	·	·
COC1C(O)C(C)OC(OC2C(Oc3cccc4c(O)c5c(=O)oc6ccc(C)c7c(=O)oc(c34)c5c67)OC(C)C(O)C2O)C1O (configuration not stated)	·	·	–	1.8µM	–	·	·	·	6
SMILES	Tb PFK inh-1	TDP1 block	PI4K2A block	FEN1 inh-1	PGK inhibitor	APEX1 inh	Tb PFK KinaseGlo	Tb PFK inh-2	FEN1 inh-2
CCN1/C(=C/C=C/c2oc3ccc(-c4ccccc4)cc3[n+]2CC)Oc2ccc(-c3ccccc3)cc21	?	–	–	32µM	–	–	–	?	27
CCOC(=O)N(C)C(=O)CSP(=S)(OCC)OCC	·	–	·	·	·	–	·	·	·
O=C1NC(=O)C(=Cc2ccc(-c3ccc(S(=O)(=O)N4CCOCC4)cc3)o2)C(=O)N1	–	·	–	–	–	–	·	·	·
C=CCn1c(CSc2ccccc2[N+](=O)[O-])n[nH]c1=S	–	·	–	?	–	?	·	·	76
O=C1CC2OCC=C3CN4CC[C@]56c7ccccc7N1[C@H]5[C@H]2C3C[C@H]46 (some centres not stated)	·	–	·	·	·	–	·	·	·
COc1cc2cc3c(N)c(C(=O)Nc4sc(C)c(C)c4C#N)sc3nc2cc1OC	?	–	-50	50µM	·	13µM	–	–	43
COc1cc2c(ccc3c4cc(OC)c(OC)cc4c[n+](C)c23)cc1O	·	·	–	3.5µM	–	·	·	·	2.7
COc1ccc(OC)c(CC(C)N)c1 (configuration not stated)	·	·	–	·	·	·	·	·	·
N#Cc1c(N)nc2c(c1N)CC(CCl)O2 (configuration not stated)	?	–	–	–	–	–	–	–	·
FC1(F)C(F)(F)C(F)(F)C2(F)C(F)(F)C(F)(F)C(F)(F)C(F)(F)C2(F)C1(F)F (configuration not stated)	·	–	–	·	·	·	·	·	·
C=CCN1C(=O)/C(=C2/Sc3ccccc3N2CCCS(=O)(=O)O)SC1=S	?	–	–	?	–	?	–	?	·
COCCN(C(=O)COC(=O)c1cc2c(s1)CCC2)c1c(N)n(Cc2ccccc2)c(=O)[nH]c1=O	3.8µM	–[0.505 µM]	?	40µM	?	0.75µM	1.1µM	1.7µM	76
O=C(Nc1ccc(Br)cc1C(=O)O)c1ccc2c(c1)C(=O)N(Cc1ccccc1)C2=O	–	–	–	?	–	–	·	·	·
Nc1ccc(O)c2c1C(=O)c1ccccc1C2=O	?	·	–	35µM	?	–	–	–	43
